Measurements from PubChem BioAssay (EPA / NIEHS).
Records with an inconclusive call do not appear. Activity calls are given as the source filed them. How the source made its calls: active means hit-call score of the fitted dose curve at least 0.9, where 1 is the maximum; inconclusive means response in the unintended direction; inactive means score below 0.9.

Tests used:
[1] = target: Estrogen receptor (Homo sapiens) (UniProt P03372); experiment: OT_ER_ERaERa_1440: Odyssey Thera (OT) 24-hour HEK293T Protein-Complementation Assay for Estrogen Receptor-alpha/-alpha Homodimer (AID 2283349);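 further: hits raise fluorescence above DMSO for agonists and antagonists alike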
Sequence of Estrogen receptor (Homo sapiens) (P03372 whole entry, looked up, the tested form may be a part): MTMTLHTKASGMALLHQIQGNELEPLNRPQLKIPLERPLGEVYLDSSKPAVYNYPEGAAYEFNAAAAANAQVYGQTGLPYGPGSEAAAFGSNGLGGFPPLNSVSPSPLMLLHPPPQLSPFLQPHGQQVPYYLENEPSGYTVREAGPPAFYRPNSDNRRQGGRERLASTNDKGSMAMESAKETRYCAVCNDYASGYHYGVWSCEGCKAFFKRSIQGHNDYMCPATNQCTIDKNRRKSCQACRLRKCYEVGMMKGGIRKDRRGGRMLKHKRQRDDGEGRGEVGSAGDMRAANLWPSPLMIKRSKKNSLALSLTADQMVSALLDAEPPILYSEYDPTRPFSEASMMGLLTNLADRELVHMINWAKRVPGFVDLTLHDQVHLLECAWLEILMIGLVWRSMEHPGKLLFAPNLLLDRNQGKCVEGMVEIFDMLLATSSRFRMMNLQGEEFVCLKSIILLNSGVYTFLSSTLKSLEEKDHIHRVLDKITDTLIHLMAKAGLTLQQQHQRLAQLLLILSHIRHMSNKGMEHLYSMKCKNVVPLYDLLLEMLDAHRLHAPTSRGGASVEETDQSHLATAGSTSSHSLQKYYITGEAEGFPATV
Summary of the method: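 Cells (HEK293T) carrying the fragment-tagged ERα LBD (aa 310-547) pair are treated with chemical for 24 hours. Nuclear and/or cytoplasmic fluorescence is then quantified on a laser scanning cytometer. Activity is scored as signal gain against DMSO.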

[2] = target: Estrogen receptor (Homo sapiens) (UniProt P03372); experiment: OT_ER_ERaERa_0480: Odyssey Thera (OT) 8-hour HEK293T Protein-Complementation Assay for Estrogen Receptor-alpha/-alpha Homodimer (AID 2283351);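 further: rise in fluorescence from reassembled reporter fragments on ERα LBD homodimer in nucleus or whole cell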
Summary of the method: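 HEK293T cells stably expressing a PCA pair of ER alpha LBD (residues 310-547) were dosed for 8 hours. The gain in fluorescence intensity, nuclear for agonists and whole-cell for antagonists, was measured by laser scanning cytometry against DMSO vehicle.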

[3] = target: T1, Estrogen receptor (Homo sapiens) + Estrogen receptor beta (Homo sapiens) (UniProt P03372+Q92731); experiment: OT_ER_ERaERb_0480: Odyssey Thera (OT) 8-hour HEK293T Protein-Complementation Assay for Estrogen Receptor-alpha/-beta Heterodimer (AID 2283352)
T1 sequence (P03372 whole entry, looked up, the tested form may be a part): as above
T1 sequence (Q92731 whole entry, looked up, the tested form may be a part): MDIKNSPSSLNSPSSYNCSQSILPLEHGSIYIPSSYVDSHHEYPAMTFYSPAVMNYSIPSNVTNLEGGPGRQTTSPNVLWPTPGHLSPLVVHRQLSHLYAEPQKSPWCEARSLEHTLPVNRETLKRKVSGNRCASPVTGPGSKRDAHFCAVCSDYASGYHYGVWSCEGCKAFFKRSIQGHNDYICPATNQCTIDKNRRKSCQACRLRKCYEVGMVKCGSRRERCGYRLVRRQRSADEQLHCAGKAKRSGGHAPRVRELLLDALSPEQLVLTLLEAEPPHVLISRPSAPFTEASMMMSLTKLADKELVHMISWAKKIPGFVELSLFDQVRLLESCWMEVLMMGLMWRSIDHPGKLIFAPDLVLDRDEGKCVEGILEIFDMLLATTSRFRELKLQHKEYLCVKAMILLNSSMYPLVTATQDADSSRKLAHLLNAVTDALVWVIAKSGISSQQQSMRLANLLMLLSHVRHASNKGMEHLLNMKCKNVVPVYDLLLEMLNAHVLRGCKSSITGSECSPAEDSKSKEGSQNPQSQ
Summary of the method: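 Fluorescence intensity readout from a protein-fragment complementation reporter in HEK293T; ER-alpha/ER-beta LBD heterodimer. Dosing 8 h. Gain-of-signal fit relative to DMSO negative control; laser scanning cytometry of whole-well cell population.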

[4] = target: T1, Estrogen receptor (Homo sapiens) + Estrogen receptor beta (Homo sapiens); experiment: OT_ER_ERaERb_1440: Odyssey Thera (OT) 24-hour HEK293T Protein-Complementation Assay for Estrogen Receptor-alpha/-beta Homodimer (AID 2283356);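 further: heteromer of ER alpha and ER beta binding domains; hits raise reporter fluorescence and both agonists and antagonists give an increase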
Summary of the method: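 Readout: mean fluorescence intensity in nucleus (agonists) or nucleus plus cytoplasm (antagonists), read by laser scanning cytometer after 24 h compound exposure of HEK293T cells carrying ERα/ERβ LBD fragment-complementation constructs; DMSO baseline.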

[5] = target: Peroxisome proliferator-activated receptor gamma (Homo sapiens) (UniProt P37231); experiment: NVS_NR_hPPARg: NovaScreen (NVS) Nuclear Receptor Binding Assay for human Peroxisome Proliferator-activated Receptor gamma (PPARg) (AID 2283370)
Sequence of Peroxisome proliferator-activated receptor gamma (Homo sapiens) (P37231 whole entry, looked up): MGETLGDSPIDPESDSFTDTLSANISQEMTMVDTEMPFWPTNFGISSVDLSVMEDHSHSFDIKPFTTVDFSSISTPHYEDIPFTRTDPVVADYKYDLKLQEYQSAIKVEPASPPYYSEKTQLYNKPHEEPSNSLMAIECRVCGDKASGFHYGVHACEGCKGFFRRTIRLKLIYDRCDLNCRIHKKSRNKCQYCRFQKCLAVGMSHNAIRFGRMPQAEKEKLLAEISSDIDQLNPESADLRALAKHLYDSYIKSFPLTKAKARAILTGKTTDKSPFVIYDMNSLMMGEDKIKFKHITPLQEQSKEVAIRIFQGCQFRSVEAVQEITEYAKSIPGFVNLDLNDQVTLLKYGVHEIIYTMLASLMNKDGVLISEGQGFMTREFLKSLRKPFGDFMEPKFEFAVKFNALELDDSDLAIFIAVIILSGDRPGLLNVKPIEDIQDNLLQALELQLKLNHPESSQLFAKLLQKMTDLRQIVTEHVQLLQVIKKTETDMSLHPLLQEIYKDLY
Summary of the method: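 FP read-out, 2 h post-dose, cell-free extracted receptor protein. Signal loss vs DMSO negative control = binding activity. Single-conc duplicate HTS at 25 uM; concentration-response follow-up for actives.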

[6] = target: Androgen Receptor/SRC-1 Co-activator, AR (gene 367) (UniProt P10275); experiment: OT_AR_ARSRC1_0960: Odyssey Thera (OT) 16-hour HEK293T Protein-Complementation Assay for Androgen Receptor/SRC-1 Co-activator (AID 2283353);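 further: actives raise the signal above DMSO so potency reflects increased AR and SRC-1 complex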
Summary of the method: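 Endpoint is gain-of-signal N/C fluorescence ratio in the 488 nm channel versus DMSO, from at least 400 cells per image, measured 16 h post-dosing. Cells: HEK293T stably carrying split-Venus AR/SRC-1 complementation constructs.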

[7] = target: Retinoic acid receptor alpha (Homo sapiens) (UniProt P10276); experiment: NVS_NR_hRAR_Antagonist: NovaScreen (NVS) Nuclear Receptor Binding Assay for human Retinoic Acid Alpha Receptor Antagonism (RAR) (AID 2283358)
Sequence of Retinoic acid receptor alpha (Homo sapiens) (P10276 whole entry, looked up): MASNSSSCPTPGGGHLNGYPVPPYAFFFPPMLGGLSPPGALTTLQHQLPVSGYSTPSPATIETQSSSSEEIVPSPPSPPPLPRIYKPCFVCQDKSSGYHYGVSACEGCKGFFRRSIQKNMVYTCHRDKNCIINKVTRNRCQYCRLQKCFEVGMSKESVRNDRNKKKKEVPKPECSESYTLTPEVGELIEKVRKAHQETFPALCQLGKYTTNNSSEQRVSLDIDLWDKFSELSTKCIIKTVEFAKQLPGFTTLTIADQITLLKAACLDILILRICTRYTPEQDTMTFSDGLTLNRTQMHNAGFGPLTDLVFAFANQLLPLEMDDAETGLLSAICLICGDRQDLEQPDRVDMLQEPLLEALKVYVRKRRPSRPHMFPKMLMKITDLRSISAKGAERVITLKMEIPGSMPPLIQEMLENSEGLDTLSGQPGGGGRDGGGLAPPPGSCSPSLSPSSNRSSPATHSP
Summary of the method: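 Read-out: time-resolved FRET binding signal, 2 h post-dose, cell-free extracted protein. Antagonism scored as signal loss versus DMSO negative control. Primary single-concentration screen at 25 uM in duplicate; concentration series for actives.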

[8] = target: Glucocorticoid receptor (Homo sapiens) (UniProt P04150); experiment: NVS_NR_hGR: NovaScreen (NVS) Nuclear Receptor Binding Assay for human Glucocorticoid Receptor (GR) (AID 2283363);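 on AC50: activity is loss of specific radioligand binding signal relative to DMSO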
Sequence of Glucocorticoid receptor (Homo sapiens) (P04150 whole entry, looked up): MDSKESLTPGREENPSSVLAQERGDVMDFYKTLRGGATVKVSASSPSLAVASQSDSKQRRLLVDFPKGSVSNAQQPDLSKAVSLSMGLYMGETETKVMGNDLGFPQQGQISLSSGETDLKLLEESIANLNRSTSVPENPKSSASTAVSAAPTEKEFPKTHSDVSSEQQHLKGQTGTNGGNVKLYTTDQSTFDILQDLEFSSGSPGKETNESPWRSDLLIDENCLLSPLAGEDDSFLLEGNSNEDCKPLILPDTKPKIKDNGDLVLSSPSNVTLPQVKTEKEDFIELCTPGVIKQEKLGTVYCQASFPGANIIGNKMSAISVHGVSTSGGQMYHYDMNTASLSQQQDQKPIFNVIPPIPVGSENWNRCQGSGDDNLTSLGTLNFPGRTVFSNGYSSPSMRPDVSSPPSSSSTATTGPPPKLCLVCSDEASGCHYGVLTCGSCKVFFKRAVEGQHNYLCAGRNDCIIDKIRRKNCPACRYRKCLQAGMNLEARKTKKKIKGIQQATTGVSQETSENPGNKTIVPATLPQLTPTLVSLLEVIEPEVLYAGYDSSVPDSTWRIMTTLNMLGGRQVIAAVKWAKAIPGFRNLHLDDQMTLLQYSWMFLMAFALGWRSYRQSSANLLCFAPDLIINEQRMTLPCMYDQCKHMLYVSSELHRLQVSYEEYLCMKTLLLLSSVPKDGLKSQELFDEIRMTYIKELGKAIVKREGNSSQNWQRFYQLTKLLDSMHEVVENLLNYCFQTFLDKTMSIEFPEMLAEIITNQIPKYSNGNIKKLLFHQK
Summary of the method: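 Filter scintillation readout of tritiated/iodinated radioligand displaced by test chemical; cell-free extracted protein; 16 h. DMSO = negative control/baseline. Duplicate single-point 25 uM screen, then concentration-response on actives.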

[9] = target: rat Androgen Receptor (AR), Ar (gene 24208) (UniProt P15207); experiment: NVS_NR_rAR: NovaScreen (NVS) Nuclear Receptor Binding Assay for rat Androgen Receptor (AR) (AID 2283366)
Sequence of rat Androgen Receptor (AR), Ar (gene 24208) (P15207 whole entry, looked up): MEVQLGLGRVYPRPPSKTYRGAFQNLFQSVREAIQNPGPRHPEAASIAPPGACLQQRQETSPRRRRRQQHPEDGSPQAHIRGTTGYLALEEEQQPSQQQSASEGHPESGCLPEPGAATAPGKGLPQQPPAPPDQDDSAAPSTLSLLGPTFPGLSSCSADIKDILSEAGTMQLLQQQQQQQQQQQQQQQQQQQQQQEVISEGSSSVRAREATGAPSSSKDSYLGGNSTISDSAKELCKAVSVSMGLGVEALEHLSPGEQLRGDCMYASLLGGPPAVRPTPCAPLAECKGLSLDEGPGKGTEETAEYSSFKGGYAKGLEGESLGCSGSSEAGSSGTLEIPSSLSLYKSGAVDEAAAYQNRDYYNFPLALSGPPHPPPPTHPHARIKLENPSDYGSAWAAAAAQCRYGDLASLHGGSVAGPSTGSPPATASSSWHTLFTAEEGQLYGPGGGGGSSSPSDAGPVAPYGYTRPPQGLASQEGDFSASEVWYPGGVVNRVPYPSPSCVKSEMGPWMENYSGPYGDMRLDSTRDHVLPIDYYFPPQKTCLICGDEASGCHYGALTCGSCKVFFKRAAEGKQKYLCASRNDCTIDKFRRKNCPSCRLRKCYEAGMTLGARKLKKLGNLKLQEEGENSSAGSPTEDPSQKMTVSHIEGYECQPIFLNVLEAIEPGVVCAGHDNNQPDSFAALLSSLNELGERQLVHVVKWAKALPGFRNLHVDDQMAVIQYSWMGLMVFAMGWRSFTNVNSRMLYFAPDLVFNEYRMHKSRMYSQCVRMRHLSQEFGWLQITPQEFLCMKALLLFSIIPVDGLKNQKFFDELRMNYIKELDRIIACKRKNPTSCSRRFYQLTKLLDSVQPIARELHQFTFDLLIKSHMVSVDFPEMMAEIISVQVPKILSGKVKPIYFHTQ
Summary of the method: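 Actives from a duplicate single-concentration (25 uM) primary run went on to concentration series. Displacement of radioligand was counted by filtration and scintillation, 18 h post-dose, using prostate extracts from testosterone-pretreated rats, with DMSO as baseline.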

[10] = tested on: guinea pig Dopamine Transporter (DAT), gene 100714898; experiment: NVS_TR_gDAT: NovaScreen (NVS) Transporter Assay for guinea pig Dopamine Transporter (DAT) (AID 2283369);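 further: active compounds lower bound radioligand signal relative to DMSO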
Summary of the method: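 Cell-free striatal membrane prep (guinea pig), 2 h exposure, filtration + scintillation readout of radioligand binding. Single-point 25 uM duplicate; actives rerun singleton, top conc 50 uM.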

[11] = target: Bile acid receptor (Homo sapiens) (UniProt Q96RI1); experiment: NVS_NR_hFXR_Antagonist: NovaScreen (NVS) Nuclear Receptor Binding Assay for human Farnesoid X Receptor Antagonism (FXR) (AID 2283350)
Sequence of Bile acid receptor (Homo sapiens) (Q96RI1 whole entry, looked up): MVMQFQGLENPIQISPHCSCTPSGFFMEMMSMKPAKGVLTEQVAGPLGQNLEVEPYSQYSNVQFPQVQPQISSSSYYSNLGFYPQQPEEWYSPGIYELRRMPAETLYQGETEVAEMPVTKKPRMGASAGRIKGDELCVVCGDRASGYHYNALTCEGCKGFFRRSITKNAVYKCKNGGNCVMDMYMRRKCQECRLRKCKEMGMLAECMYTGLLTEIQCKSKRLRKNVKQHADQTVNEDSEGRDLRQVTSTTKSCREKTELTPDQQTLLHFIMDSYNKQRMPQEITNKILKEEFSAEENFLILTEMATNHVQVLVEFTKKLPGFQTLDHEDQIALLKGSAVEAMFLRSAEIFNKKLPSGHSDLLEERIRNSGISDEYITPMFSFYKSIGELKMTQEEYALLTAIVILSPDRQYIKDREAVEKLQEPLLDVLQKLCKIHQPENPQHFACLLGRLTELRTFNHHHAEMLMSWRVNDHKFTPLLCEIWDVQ
Summary of the method: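 Antagonist-format time-resolved FRET binding assay with extracted human receptor protein, read 1 hour after compound addition. Compounds first screened at 25 uM in duplicate, then actives tested in concentration series, with loss of signal relative to DMSO.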

[12] = target: Retinoic acid receptor alpha (Homo sapiens) (UniProt P10276); experiment: NVS_NR_hRARa_Agonist: NovaScreen (NVS) Nuclear Receptor Binding Assay for human Retinoic Acid Alpha Receptor Agonism (RAR) (AID 2283361)
Summary of the method: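 TR-FRET signal, 2 h post-dosing; cell-free extracted protein; DMSO = baseline, positive fitting direction; 25 uM single-point duplicate, then concentration series for actives.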

[13] = target: human Thyroid Receptor Alpha (TRa), THRA (gene 7067) (UniProt P10827); experiment: NVS_NR_hTRa_Antagonist: NovaScreen (NVS) Nuclear Receptor Binding Assay for human Thyroid Receptor Alpha Antagonism (TRa) (AID 2283362);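 further: activity is loss of signal relative to DMSO baseline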
Sequence of human Thyroid Receptor Alpha (TRa), THRA (gene 7067) (P10827 whole entry, looked up): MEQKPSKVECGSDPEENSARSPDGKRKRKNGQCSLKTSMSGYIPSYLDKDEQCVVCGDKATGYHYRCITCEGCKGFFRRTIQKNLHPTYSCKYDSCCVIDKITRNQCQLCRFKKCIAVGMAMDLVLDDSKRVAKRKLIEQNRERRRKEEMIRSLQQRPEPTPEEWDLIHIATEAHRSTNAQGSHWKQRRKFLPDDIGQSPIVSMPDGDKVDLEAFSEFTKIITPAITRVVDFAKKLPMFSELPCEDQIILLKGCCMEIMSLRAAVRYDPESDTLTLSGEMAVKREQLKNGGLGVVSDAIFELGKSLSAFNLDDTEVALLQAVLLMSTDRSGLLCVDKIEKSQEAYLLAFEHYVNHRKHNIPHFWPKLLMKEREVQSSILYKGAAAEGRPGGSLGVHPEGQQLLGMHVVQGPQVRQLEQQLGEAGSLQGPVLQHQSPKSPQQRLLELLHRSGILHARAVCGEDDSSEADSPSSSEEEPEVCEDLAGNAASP
Summary of the method: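 AlphaLISA chemiluminescent immunoassay readout, taken 1 h post-dosing in a cell-free system with extracted protein. Activity was scored as signal loss against DMSO negative control, from duplicate single-concentration (25 uM) testing followed by concentration-response follow-up.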

[14] = target: human Serotonin Transporter (SERT), SLC6A4 (gene 6532) (UniProt P31645); experiment: NVS_TR_hSERT: NovaScreen (NVS) Transporter Assay for human Serotonin Transporter (SERT) (AID 2283372)
Summary of the method: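 Human platelet membrane preparation; displacement of radioligand from serotonin transporter measured after 1 h by filtration and scintillation counting. Single 25 uM duplicate screen, then concentration series for actives, with DMSO as negative baseline.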

SMILES: CCC(C)Nc1c([N+](=O)[O-])cc(C(C)(C)C)cc1[N+](=O)[O-] (centres undefined)
- outcome [1]: inactive
- outcome [2]: inactive
- AC50 [3]: 34.7 µM (active)
- AC50 [4]: 69.9 µM (active)
- outcome [5]: inactive

SMILES: O=S1OCC2C(CO1)C1(Cl)C(Cl)=C(Cl)C2(Cl)C1(Cl)Cl (centres undefined)
- outcome [1]: inactive
- outcome [2]: inactive
- AC50 [6]: 34.5 µM (active)
- outcome [7]: inactive
- AC50 [8]: 2.29 µM (active)
- outcome [9]: inactive
- AC50 [10]: 17.7 µM (active)
- outcome [5]: inactive

SMILES: CC(C)OC(=O)Nc1cccc(Cl)c1
- outcome [1]: inactive
- outcome [2]: inactive
- outcome [3]: inactive
- outcome [4]: inactive
- outcome [10]: inactive

SMILES: CCOC1Oc2ccc(OS(C)(=O)=O)cc2C1(C)C (centres undefined)
- outcome [1]: inactive
- outcome [2]: inactive
- outcome [3]: inactive
- outcome [6]: inactive
- outcome [4]: inactive

SMILES: N#Cc1c(Cl)c(Cl)c(Cl)c(C#N)c1Cl
- outcome [1]: inactive
- outcome [11]: inactive
- outcome [2]: inactive
- outcome [4]: inactive
- AC50 [12]: 36.9 µM (active)
- AC50 [13]: 40.5 µM (active)
- AC50 [8]: 0.177 µM (active)
- AC50 [5]: 0.495 µM (active)
- outcome [14]: inactive

SMILES: O=[N+]([O-])c1c(Cl)c(Cl)c(Cl)c(Cl)c1Cl
- outcome [1]: inactive
- outcome [2]: inactive
- outcome [3]: inactive
- outcome [6]: inactive
- outcome [4]: inactive
- outcome [7]: inactive
- outcome [13]: inactive
- outcome [8]: inactive
- outcome [9]: inactive
- AC50 [5]: 38.1 µM (active)

SMILES: O=[N+]([O-])/N=C1\NCCN1Cc1ccc(Cl)nc1
- outcome [1]: inactive
- outcome [11]: inactive
- outcome [2]: inactive
- outcome [3]: inactive
- outcome [6]: inactive
- outcome [4]: inactive
- outcome [7]: inactive
- outcome [13]: inactive
- outcome [8]: inactive
- outcome [9]: inactive
- outcome [5]: inactive

SMILES: CCC(C)(NC(=O)c1cc(Cl)c(C)c(Cl)c1)C(=O)CCl (centres undefined)
- outcome [1]: inactive
- outcome [2]: inactive
- outcome [3]: inactive
- outcome [4]: inactive

SMILES: CC1(c2ccc(Oc3ccccc3)cc2)OC(=O)N(Nc2ccccc2)C1=O (centres undefined)
- outcome [1]: inactive
- AC50 [11]: 10 µM (active)
- outcome [2]: inactive
- outcome [3]: inactive
- outcome [4]: inactive
- outcome [7]: inactive
- outcome [5]: inactive
